Four molecules from PubChem BioAssay (EPA / NIEHS) can be followed below.

Each structure is given as a SMILES string. The source made the active and inactive calls. The calls were made as follows: active = hit-call score of the fitted dose curve at least 0.9, where 1 is the maximum; inactive = score below 0.9.

Common to all, as to details: mRNA level, 48 h; actives raise or lower the signal
Read-out in test [1]: Cytochrome P450 4A22 (Homo sapiens) (UniProt Q5TCH4)
Put plainly: LTEA_HepaRG_CYP4A22: Life Technologies and Expression Analysis (LTEA) Assay for Cytochrome P450 4A22 (CYP4A22) using HepaRG (AID 2283495). The method in brief: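 HepaRG, 48 h post-plating -> serum-free induction medium; dosed 48 h, duplicate, 8 conc. (100 uM top, half-log), 0.5% DMSO. Readout: CYP4A22 mRNA by qRT-PCR, ACTB/GAPDH/POLR2A normalization; gain/loss fit relative to DMSO.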

Read-out in test [2]: Cytochrome P450 7A1 (Homo sapiens) (UniProt P22680)
Put plainly: LTEA_HepaRG_CYP7A1: Life Technologies and Expression Analysis (LTEA) Assay for Cytochrome P450 7A1 (CYP7A1) using HepaRG (AID 2283496). The method in brief:
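Using 0.5% DMSO as vehicle and baseline, chemicals were tested in duplicate over an 8-point range from 100 uM on HepaRG cells for 48 h; qRT-PCR signals were normalised to ACTB, GAPDH and POLR2A.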

Read-out in test [3]: Glutathione S-Transferase (GSTA2), GSTA2 (gene 2939)
As to the kind of experiment: LTEA_HepaRG_GSTA2: Life Technologies and Expression Analysis (LTEA) Assay for Glutathione S-Transferase (GSTA2) using HepaRG (AID 2283497). The method in brief: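 qRT-PCR readout of GSTA2 transcript, normalized to three housekeeping genes, fitted bidirectionally against 0.5% DMSO baseline. Differentiated HepaRG cells received compound for 48 h at 8 concentrations (top 100 uM, half-log steps).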

Read-out in test [4]: growth arrest and DNA damage 45 (GADD45G), GADD45G (gene 10912)
Put plainly: LTEA_HepaRG_GADD45G: Life Technologies and Expression Analysis (LTEA) Assay for growth arrest and DNA damage 45 (GADD45G) using HepaRG (AID 2283499). The method, boiled down: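 HepaRG, 48 h exposure, top 100 uM, half-log 8-point series, 0.5% DMSO vehicle, duplicates. Readout: GADD45G transcript by qRT-PCR (Fluidigm array), housekeeping-normalised (ACTB/GAPDH/POLR2A). Bidirectional curve fit vs DMSO baseline.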

Read-out in test [5]: Glutamate-cysteine ligase regulatory (GCLM), GCLM (gene 2730)
As to the kind of experiment: LTEA_HepaRG_GCLM: Life Technologies and Expression Analysis (LTEA) Assay for Glutamate-cysteine ligase regulatory (GCLM) using HepaRG (AID 2283500). The method in brief: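 HepaRG, 48 h dosing, 100 uM top, half-log x8, 0.5% DMSO vehicle. Readout: GCLM mRNA by TaqMan qRT-PCR, housekeeping-normalized (ACTB/GAPDH/POLR2A). Curves fit bidirectionally vs DMSO baseline.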

Read-out in test [6]: Heat shock 70 kDa protein 1 (HSPA1A), gene 3303
As to the kind of experiment: LTEA_HepaRG_HSPA1A: Life Technologies and Expression Analysis (LTEA) Assay for Heat shock 70 kDa protein 1 (HSPA1A) using HepaRG (AID 2283502). The method, boiled down:
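HepaRG, 48 h exposure, 8-pt half-log CRC from 100 uM in 0.5% DMSO, duplicates. Readout: TaqMan qRT-PCR of HSPA1A mRNA, housekeeping-normalized (ACTB/GAPDH/POLR2A). Bidirectional fit vs 0.5% DMSO baseline.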

Read-out in test [7]: Hypoxia-inducible factor 1-alpha (Homo sapiens) (UniProt Q16665)
Put plainly: LTEA_HepaRG_HIF1A: Life Technologies and Expression Analysis (LTEA) Assay for Hypoxia-inducible factor 1 (HIF1A) Trancription factor using HepaRG (AID 2283503). The method in brief: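 Gain- or loss-of-signal HIF1A mRNA changes are fitted against a DMSO baseline. HepaRG cultures receive eight concentrations, highest 100 uM, for 48 h in serum-free induction medium with 0.5% DMSO.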

Read-out in test [8]: 3-Hydroxy-3-Methylglutaryl-CoA Synthase 2 (HMGCS2), HMGCS2 (gene 3158)
Put plainly: LTEA_HepaRG_HMGCS2: Life Technologies and Expression Analysis (LTEA) Assay for 3-Hydroxy-3-Methylglutaryl-CoA Synthase 2 (HMGCS2) using HepaRG (AID 2283504). The method, boiled down:
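qRT-PCR read-out of HMGCS2 transcript, normalised to three housekeeping genes, in HepaRG cells after 48 h chemical exposure. Eight-point curves from 100 uM, half-log dilutions, 0.5% DMSO vehicle; gain or loss fitted relative to DMSO baseline.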

Read-out in the next test: HGF (gene 3082)
As to the kind of experiment: LTEA_HepaRG_HGF: Life Technologies and Expression Analysis (LTEA) Assay for Hepatocyte Growth Facto (HGF) using HepaRG (AID 2283505). The method in brief:
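HepaRG, 48 h dosing, 8-pt half-log series from 100 uM in 0.5% DMSO, duplicates. Readout: TaqMan qRT-PCR of HGF mRNA, housekeeping-normalized; bidirectional curve fit vs DMSO baseline.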

Read-out in test [9]: Insulin Like Growth Factor 1 (IGF1), IGF1 (gene 3479)
Put plainly: LTEA_HepaRG_IGF1: Life Technologies and Expression Analysis (LTEA) Assay for Insulin Like Growth Factor 1 (IGF1) using HepaRG (AID 2283506). The method, boiled down: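 qRT-PCR readout of IGF1 mRNA, normalized to three housekeeping genes, after 48 h chemical exposure of HepaRG cells. Concentrations: 8-point half-log series, top 100 uM, 0.5% DMSO vehicle. Gain or loss fitted against DMSO baseline.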

Read-out in test [10]: Intercellular Adhesion Molecule 1 (ICAM1), ICAM1 (gene 3383)
As to the kind of experiment: LTEA_HepaRG_ICAM1: Life Technologies and Expression Analysis (LTEA) Assay for Intercellular Adhesion Molecule 1 (ICAM1) using HepaRG (AID 2283507). The method in brief: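 HepaRG, 48 h exposure, 8-pt half-log series from 100 uM, 0.5% DMSO vehicle, duplicates. Readout: TaqMan qRT-PCR mRNA, housekeeping-normalized (ACTB/GAPDH/POLR2A). Bidirectional curve fit vs DMSO baseline.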

Read-out in test [11]: Insulin-like growth factor-binding protein 1 (IGFBP1), IGFBP1 (gene 3484)
Put plainly: LTEA_HepaRG_IGFBP1: Life Technologies and Expression Analysis (LTEA) Assay for Insulin-like growth factor-binding protein 1 (IGFBP1) using HepaRG (AID 2283508). The method in brief: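 qRT-PCR mRNA read-out (TaqMan, Fluidigm array), normalised to three housekeeping genes; HepaRG cells, 48 h exposure, 8-pt half-log series from 100 uM, 0.5% DMSO vehicle; bidirectional curve fit vs DMSO baseline.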

Read-out in test [12]: Interleukin 6 Receptor (IL6R), IL6R (gene 3570)
Put plainly: LTEA_HepaRG_IL6R: Life Technologies and Expression Analysis (LTEA) Assay for Interleukin 6 Receptor (IL6R) using HepaRG (AID 2283510). The method in brief: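 HepaRG, 48 h exposure, 8-pt half-log series, top 100 uM, 0.5% DMSO vehicle, duplicates. Read-out: TaqMan qRT-PCR of IL6R transcript, housekeeping-gene normalized. Gain or loss fitted relative to DMSO baseline.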

Read-out in test [13]: Potassium channel subfamily K member 1 (KCNK1), KCNK1 (gene 3775)
As to the kind of experiment: LTEA_HepaRG_KCNK1: Life Technologies and Expression Analysis (LTEA) Assay for Potassium channel subfamily K member 1 (KCNK1) using HepaRG (AID 2283511). The method, boiled down:
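HepaRG, 48 h exposure, 8-pt half-log series top 100 uM, 0.5% DMSO vehicle, duplicates. Readout: KCNK1 transcript by qRT-PCR (Fluidigm array), housekeeping-normalized; bidirectional curve fit relative to DMSO baseline.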

Read-out in test [14]: Keratin 19 (KRT19), KRT19 (gene 3880)
As to the kind of experiment: LTEA_HepaRG_KRT19: Life Technologies and Expression Analysis (LTEA) Assay for Keratin 19 (KRT19) using HepaRG (AID 2283512). The method, boiled down: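 HepaRG, 48 h chemical exposure, 8-pt half-log CRC from 100 uM, 0.5% DMSO vehicle, duplicates. Readout: TaqMan qRT-PCR of KRT19 mRNA, housekeeping-normalized (ACTB/GAPDH/POLR2A). Bidirectional fit vs DMSO baseline.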

Read-out in test [15]: Lipase C (LIPC), LIPC (gene 3990)
Put plainly: LTEA_HepaRG_LIPC: Life Technologies and Expression Analysis (LTEA) Assay for Lipase C (LIPC) using HepaRG (AID 2283514). The method in brief: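 HepaRG, 48 h exposure, 8-pt half-log series from 100 uM in 0.5% DMSO, duplicates. Readout: LIPC mRNA by Fluidigm qRT-PCR, housekeeping-normalized (ACTB/GAPDH/POLR2A). Gain or loss fitted bidirectionally against DMSO baseline.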

Read-out in test [16]: Lipoprotein lipase (LPL), LPL (gene 4023)
As to the kind of experiment: LTEA_HepaRG_LPL: Life Technologies and Expression Analysis (LTEA) Assay for Lipoprotein lipase (LPL) using HepaRG (AID 2283515). The method in brief:
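HepaRG, 48 h exposure, 8-pt half-log dilutions from 100 uM, 0.5% DMSO vehicle, duplicates; qRT-PCR (Fluidigm array) of LPL mRNA vs housekeeping genes; bidirectional curve fit relative to DMSO baseline.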

Read-out in test [17]: MicroRNA 122 (MIR122), gene 406906
As to the kind of experiment: LTEA_HepaRG_MIR122: Life Technologies and Expression Analysis (LTEA) Assay for MicroRNA 122 (MIR122) using HepaRG (AID 2283516). Also: the transcript read is the microRNA miR-122. The method, boiled down: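 qRT-PCR read-out (TaqMan, Fluidigm array), normalized to three housekeeping genes; HepaRG cells dosed 48 h at 8 concentrations up to 100 uM in 0.5% DMSO, duplicate; gain or loss fitted against DMSO baseline.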

Read-out in test [18]: matrix metalloproteinase-10 (MMP10), MMP10 (gene 4319)
Put plainly: LTEA_HepaRG_MMP10: Life Technologies and Expression Analysis (LTEA) Assay for matrix metalloproteinase-10 (MMP10) using HepaRG (AID 2283517). The method in brief:
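Transcript levels come from Fluidigm qRT-PCR normalized to three housekeeping genes, with curves fitted bidirectionally against 0.5% DMSO. Human HepaRG cells were dosed for 48 hours at concentrations up to 100 uM.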

Read-out in another test: MYC, MYC (gene 4609)
As to the kind of experiment: LTEA_HepaRG_MYC: Life Technologies and Expression Analysis (LTEA) Assay for MYC using HepaRG (AID 2283518). The method in brief: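 qRT-PCR read-out of MYC transcript (Fluidigm TaqMan, housekeeping-normalized) after 48 h chemical exposure of HepaRG cells; eight concentrations, top 100 uM, half-log steps. Bidirectional curve fitting against 0.5% DMSO vehicle baseline.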

Chain of Hypoxia-inducible factor 1-alpha (Homo sapiens) (Q16665 whole entry, looked up): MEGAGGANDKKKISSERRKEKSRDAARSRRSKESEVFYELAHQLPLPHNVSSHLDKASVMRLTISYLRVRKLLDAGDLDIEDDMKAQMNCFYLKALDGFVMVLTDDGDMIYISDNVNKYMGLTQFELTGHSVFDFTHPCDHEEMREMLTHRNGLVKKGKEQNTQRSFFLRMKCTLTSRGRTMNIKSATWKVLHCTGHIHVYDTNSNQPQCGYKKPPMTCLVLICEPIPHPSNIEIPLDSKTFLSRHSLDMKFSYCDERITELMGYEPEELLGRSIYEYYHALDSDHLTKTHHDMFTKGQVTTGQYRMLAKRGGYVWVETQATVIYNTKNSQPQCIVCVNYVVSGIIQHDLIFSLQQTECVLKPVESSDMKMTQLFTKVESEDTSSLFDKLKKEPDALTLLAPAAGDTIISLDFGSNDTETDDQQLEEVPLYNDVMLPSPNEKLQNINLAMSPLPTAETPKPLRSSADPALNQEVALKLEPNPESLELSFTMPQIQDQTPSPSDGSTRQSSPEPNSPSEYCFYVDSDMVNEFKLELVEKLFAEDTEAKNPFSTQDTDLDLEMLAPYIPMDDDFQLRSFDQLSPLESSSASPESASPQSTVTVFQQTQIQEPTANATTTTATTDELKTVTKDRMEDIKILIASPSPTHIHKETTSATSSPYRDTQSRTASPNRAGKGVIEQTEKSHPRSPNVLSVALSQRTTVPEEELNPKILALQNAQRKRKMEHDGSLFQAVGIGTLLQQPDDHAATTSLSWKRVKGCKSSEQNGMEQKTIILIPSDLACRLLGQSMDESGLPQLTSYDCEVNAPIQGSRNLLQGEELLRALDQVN

Take `C=CC(=O)OCCCCCC(C)C`: the molecule was called inactive in test [1], in test [2], in test [3], in test [4], in test [5] and in [6]. Besides, the outcome (in test [7]; in test [8]; in the test with HGF (gene 3082); in test [9]; in test [10]; in test [11]) was inactive. Moreover, the call in test [12], in test [13], in [14], in test [15], in [16] and in test [17] was inactive. Also, the outcome in test [18] is “inactive”; with MYC, MYC (gene 4609) it was “inactive”.

On to `NC(=O)O`, for which the outcome in [1], in test [2], in test [3], in test [4], in test [5] and in [6] was inactive. In addition, the molecule was called inactive (in [7]; in [8]; with HGF (gene 3082); in [9]; in test [10]; in [11]). Further, the call in [12], in test [13], in test [14], in test [15], in [16] and in test [17] was inactive. Besides, the outcome was “inactive” in test [18] and “inactive” in the test with MYC, MYC (gene 4609).

In the case of `Oc1cccc2cccnc12`, the outcome in [1], in test [2], in test [3], in test [4], in test [5] and in test [6] was inactive. Moreover, the result (in test [8]; with HGF (gene 3082); in [9]; in [10]; in test [11]; in test [12]) was inactive. Also, the molecule was called inactive in [13], in test [14], in test [15], in [16], in test [17] and in test [18]. The molecule was called inactive in the test with MYC, MYC (gene 4609).

In general, AC50 refers to the concentration at which the activity in the assay is half-maximal. Turning to `C[C@]12CCC(=O)C[C@@H]1CC[C@@H]1[C@@H]2CC[C@]2(C)[C@@H](O)CC[C@@H]12`, the AC50 in test [1] is 28.8 µM (active). Moreover, the call in test [2], in test [3], in test [4], in test [5], in [6] and in test [7] was inactive. For the same molecule, the call (in test [8]; with HGF (gene 3082); in [9]; in [10]; in test [11]; in test [12]) was inactive. Also, the result in test [13], in [14], in [15], in test [16], in [17] and in [18] was inactive. Moreover, the result with MYC, MYC (gene 4609) was inactive.
